Screens: PubChem BioAssay, National Center for Advancing Translational Sciences (NCATS)
The list is not random: actives were taken first. Their share in the collection is about 2.1%.
Abeta yeast res: restores growth of yeast expressing A-beta42 peptide. AID 1347071. actives 0.063% (n = 410,000). yeast expressing A-beta42, growth rescue, OD600, 48 h; response scale: 0% DMSO, 100% iron-clioquinol control. Potency, µM (titrated, usually from 46.1 µM), most hits filed as activators; further: nearly all actives have a fitted effect of over 55% in size
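Yeast A-beta toxicity model in growth medium with pinned compounds, 48 h at 30 C; growth read as absorbance at 600 nm. Normalized to FeCl3/clioquinol equimolar mix (positive) and DMSO (negative).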
aSyn yeast inh: alpha-synuclein toxicity inhibition in yeast. Yeast expressing alpha-synuclein, growth rescue, BacTiter-Glo, 24 h. Potency, µM (titrated, usually from 46.1 µM), usual class: activators. actives 0.14% (n = 370,000). AID 652106; further: nearly all actives have a fitted effect of over 65% in size
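Readout is rescue of growth in alpha-synuclein-expressing yeast, so inhibitors of toxicity appear as activators. Growth after 24 hr at 30 deg C in galactose medium is quantified by luminescence.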
FUS suppressor: rescues growth of FUS-expressing yeast; S. cerevisiae FUS-expressing, growth rescue, OD600, 24 h; Potency, µM (doses to about 76.6 µM), hits mostly activators; actives 0.24% (n = 390,000); further: nearly all actives have a fitted effect of over 55% in size
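Restored growth of FUS-toxic S. cerevisiae, read as 600 nm absorbance after 24 h at 30C in galactose medium (starting OD 0.005). Controls CP55940 and DMSO.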
TDP-43 yeast inh: inhibitors of TDP-43 toxicity in yeast; TDP-43 expressing yeast growth rescue, BacTiter-Glo, 24 h; Potency, µM (series often up to 46.1 µM), hits mostly activators; actives 1.8% (n = 410,000); AID 652104; further: nearly all actives have a fitted effect of over 50% in size
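Readout is BacTiter-Glo luminescence of cell growth, so inhibitors register as activators. TDP-43-expressing yeast at OD600=0.02 in galactose medium, after raffinose pregrowth to mid-log, were incubated with compound for 24 hr at 30 deg C.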
Numbers stand for hits; - = inactive; ? = inconclusive; . = no result given; [ ] = dose if it differs, or a comment. The call rests on the fitted dose curve; in most records, active means well fitted curve in the direction sought with a large enough effect; inconclusive means small, poorly fitted or top-dose-only effect, or another doubt; inactive means no such curve, though single readings can be large; an effect the other way counts as inactive or inconclusive.

SMILES | Abeta yeast res | aSyn yeast inh | FUS suppressor | TDP-43 yeast inh
COc1ccccc1C(=O)Nc1cc(Cl)ccc1O | - | - | - | -
Cc1ccc(CC2(C)C(=O)Nc3c(Cl)cccc32)cc1 (stereo not given) | - | 6.3µM | - | -
O=c1c2c3c(sc2nc(NCCO)n1CCc1ccccc1)CCCCC3 | - | - | ? | 14µM
Cc1ccc(NC(=O)CSc2nc3c(sc4ccccc43)c(=O)n2CCCC(=O)NC2CCCC2)cc1C | - | . | - | -
Cc1ccc(NC(=O)/C(C#N)=C/c2cc(C)n(-c3ccc(Br)cc3)c2C)cc1C | - | . | ? | 4µM
CCN(CC)C(=O)CC[C@@H]1CC[C@]2(CCCN(Cc3ccncc3)C2)O1 | . | . | - | .
C#Cc1ccc(NC(=O)C2(C)CCN2C(=O)Cc2ccc(C(C)C)cc2)cc1 (stereo not given) | - | - | - | 35µM
O=C(Nc1nnc(-c2cccnc2)s1)c1cnc2ccccc2c1 | . | . | - | .
CCOC(=O)CCCc1ccc(/C(C)=N/NC(N)=S)cc1 | ? | - | - | 20µM
Cc1ccc(OCc2occc2C(=O)O)cc1 | - | - | - | 14.1µM
Cc1ccc(NC(=O)c2ccc(C)c(S(=O)(=O)N3CCCCCC3)c2)cc1 | - | - | - | 17.8µM
COC(=O)C1CN(Cc2cn(Cc3ccc(OC)cc3)nn2)CCS(=O)(=O)N1Cc1ccccc1 (stereo not given) | . | . | - | .
O=C(NCCc1ccccc1)c1ccc2nc(N3CCOCC3)sc2c1 | - | - | - | ?
CSc1ccc(CNC(=O)C2CCN(c3nnc(-n4cccc4CNc4ccc(C)cc4)s3)CC2)cc1 | - | . | 35µM | -
CC(Cc1cccs1)NC(=S)Nc1ccc(Cl)cc1 (stereo not given) | ? | - | - | -[0.397 µM]
Clc1ccc(Oc2nnnn2-c2ccccc2)cc1 | - | - | - | 11.2µM
Cn1c(-c2c(N)n(CCc3ccccc3)c3nc4ccccc4nc23)nc2ccccc21 | - | - | ? | -
CCc1ccc(NCc2cc3ccc(OC)cc3n(CC(=O)Nc3cccc(Cl)c3C)c2=O)cc1 | - | - | - | -
Cc1ccccc1NC(=O)CCCSc1nc2ccccc2s1 | - | - | . | 13µM
Cc1ccc(-n2c(SCC(=O)c3ccc(F)cc3)nnc2-c2cccnc2)cc1 | . | . | - | .
CCN(CC)c1ccc(/C=C/c2ccc3ccccc3n2)cc1 | . | - | . | .
COc1cc2nc(N3CCCCC3)nc(NC3CCN(C)CC3)c2cc1OC | . | - | . | .
CCOc1ccccc1C(=O)Nc1cc2c(cc1N1CCCCC1)n(C)c(=O)n2C | - | . | - | 32µM
CCn1c(=O)n(CC(=O)N2CCCC2)c(=O)c2ccccc21 | . | . | - | .
CCOC(=O)c1cc(C#N)c(SC(C(=O)N2CCCCC2)c2ccccc2)nc1C (stereo not given) | . | - | . | .
SMILES | Abeta yeast res | aSyn yeast inh | FUS suppressor | TDP-43 yeast inh
CCCOC(=O)c1ccc(-c2ccc(C=O)o2)cc1 | - | - | - | -
CC1(C(=O)NS(=O)(=O)c2ccccc2)CCN1C(=O)C1(c2ccc(Cl)cc2)CCC1 (stereo not given) | - | - | - | -
O=C(COc1ccc(Cl)cc1)NCc1ccc(F)cc1 | - | - | - | 11µM
CNc1nc(N2CCCN(C)CC2)nc2cc(OC)c(OC)cc12 | . | - | . | .
COc1cc2c(cc1OC)CN(C1CC(=O)N(c3c(C)cccc3C)C1=O)CC2 (stereo not given) | - | - | - | 14µM
COCCCC1CCN(C(=O)c2cc(COc3cc(C)ccc3C)on2)CC1 | - | - | ? | 28.2µM
O=c1[nH]c(Sc2ccc([N+](=O)[O-])cc2[N+](=O)[O-])nc2ccccc12 | - | - | - | 12.6µM
COc1ccccc1NCc1cccn1-c1nnc(N2CCOCC2)s1 | - | ? | - | -
O=C(CCl)N1c2ccccc2Oc2ccc3ccccc3c21 | - | - | ? | ?
Cc1ccc(-n2nc3c(N4CCC(C(=O)NCCC(C)C)CC4)nnc(C)c3c2C)cc1 | - | . | - | -
CCCCOC(=O)c1ccc(OC(=O)c2cccnc2)cc1 | - | - | - | 13µM
O=[N+]([O-])c1ccccc1SNc1ccccc1 | - | - | - | 13µM
CCOC(=O)[C@]12CCCCC/C=C\1N(CCc1ccc(Cl)cc1)C(=O)[C@H]2CC(=O)NCC12CC3CC(CC(C3)C1)C2 | . | . | - | .
O=C(NCCc1c[nH]c2ccccc12)OCc1cn(-c2ccc(Cl)cc2)nn1 | . | . | - | .
CCc1nc(SCC(=O)c2ccc3c(c2)OCCO3)c2ccccc2n1 | - | - | - | 18µM
O=[N+]([O-])C1C(c2ccccc2)=NOC1c1ccccc1O (stereo not given) | - | - | - | 18µM
C#Cc1ccc(NC(=O)C2(C)CCN2C(=O)Cc2ccc(C(C)(C)C)cc2)cc1 (stereo not given) | - | - | - | -
COc1cccc(/C=N/Nc2nccnc2Cl)c1O | ? | - | - | ?
